Results: PubChem BioAssay (NCATS)
Results filed as inconclusive are left out. Active and inactive are the calls of the source. Calls come from the whole dose curve; as a rule, active = well fitted curve in the direction sought with a large enough effect; inconclusive = small, poorly fitted or top-dose-only effect, or another doubt; inactive = no such curve, though single readings can be large; an effect the other way counts as inactive or inconclusive.

Assays:
[1] = molecular target: Cellular tumor antigen p53 (Homo sapiens) (UniProt P04637); assay: Primary qHTS for small molecule compounds that upregulate eGFP-tagged delta133p53alpha (in N-terminal) cells. (AID 2060322); settings: NCI-H358 eGFP-delta133p53alpha fluorescence, 24 h; activation: active compounds read high;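 note: cells pre-induced with doxycycline then dosed without doxycycline; series mostly up to about 56 µM; 0% = DMSO vehicle and 100% = reference activator; nearly all actives have a fitted effect of over 75% in size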
How it was run: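 NCI-H358 cells pre-induced 24 h with 10 ng/ml doxycycline for eGFP-delta133p53alpha, plated dox-free and exposed 24 h at 37C to titrated compounds. Fixed, Hoechst-stained; gated GFP peak intensity by laser scanning cytometry, normalized to DMSO (0%) and 57.5 uM 5-azacytidine (100%).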

[2] = molecular target: Aldehyde dehydrogenase, mitochondrial (Homo sapiens) (UniProt P05091); assay: qHTS for Inhibitors of the Aldehyde Dehydrogenase Family (ALDH2) Primary screen (AID 2061308);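 note: plate controls were vehicle for no effect and reference inhibitor for full effect; nearly all actives have a fitted effect of over 55% in size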
[3] = molecular target: Retinaldehyde dehydrogenase 3 (Homo sapiens) (UniProt P47895); assay: qHTS for Inhibitors of the Aldehyde Dehydrogenase Family (ALDH1A3) Primary screen (AID 2061315);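 note: plate controls were DMSO vehicle for no effect and reference inhibitor for full effect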

Sequence of Cellular tumor antigen p53 (Homo sapiens) (P04637 whole entry, looked up): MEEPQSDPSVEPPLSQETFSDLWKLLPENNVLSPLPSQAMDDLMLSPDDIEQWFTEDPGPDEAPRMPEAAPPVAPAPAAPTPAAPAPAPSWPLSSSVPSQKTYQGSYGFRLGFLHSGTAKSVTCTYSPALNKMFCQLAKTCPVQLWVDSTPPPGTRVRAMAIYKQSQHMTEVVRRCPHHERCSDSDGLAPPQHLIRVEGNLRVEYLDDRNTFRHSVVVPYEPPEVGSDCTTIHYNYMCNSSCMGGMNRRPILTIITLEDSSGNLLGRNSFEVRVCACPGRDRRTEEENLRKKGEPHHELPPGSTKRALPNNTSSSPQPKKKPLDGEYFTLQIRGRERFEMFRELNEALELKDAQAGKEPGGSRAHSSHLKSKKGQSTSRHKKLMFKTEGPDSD

C=C1/C(=C/C=C2\CCC[C@]3(C)[C@@H]([C@H](C)CC[C@@H](O)C(C)(C)O)CC[C@@H]23)C[C@@H](O)C[C@@H]1O
inactive: activation [1] 10.3% | Potency [2] | Potency [3]

CC(CO)C1CCC2(C)CC3C(CO)CC(O)C3C(C)(O)C/C=C/12 (centres undefined)
inactive: activation [1] -8.04% | Potency [2] | Potency [3]

CC(C)CC(=O)O[C@@H]1O[C@H](CO)[C@@H](O[C@H]2O[C@H](C)[C@@H](N[C@H]3C=C(CO)[C@@H](O[C@H]4O[C@H](CO)[C@@H](O[C@H]5O[C@H](CO)[C@@H](O[C@H]6O[C@H](CO)[C@@H](O)[C@H](O)[C@H]6O)[C@H](O)[C@H]5O)[C@H](O)[C@H]4O)[C@H](O)[C@H]3O)[C@H](O)[C@H]2O)[C@H](O)[C@H]1O
inactive: activation [1] -13.7% | Potency [2] | Potency [3]

CC1=C2C3OC(=O)C(C)C3(O)CCC2(C)CCC1O (centres undefined)
inactive: activation [1] -10.7% | Potency [2] | Potency [3]

Cc1ccc(-c2ncccn2)c(C(=O)N2C[C@H](COc3ccc(F)cn3)CC[C@H]2C)c1
inactive: activation [1] -14.3% | Potency [2] | Potency [3]

C=C(C)C1=C[C@@]2(C)C(=CC1=O)CC[C@@H](O)[C@@H]2C
inactive: activation [1] 22.1% | Potency [2] | Potency [3]

Nc1ccc(-n2nc(C(F)(F)F)cc2C(F)(F)F)cc1
inactive: activation [1] 0.893% | Potency [2] | Potency [3]

CCC(CC)C(=O)Nc1sc2c(c1C#N)CCC(C(C)(C)CC)C2 (centres undefined)
inactive: activation [1] -3.34% | Potency [2] | Potency [3]

CCN1CCC[C@@H]1CNC(=O)c1ccc2c(c1)NC(=O)c1cccc(C)c1S2
inactive: activation [1] 19.7% | Potency [2] | Potency [3]

CCC(=O)OCC(=O)[C@@]1(OC(=O)CC)[C@@H](C)C[C@H]2[C@@H]3CCC4=CC(=O)C=C[C@]4(C)[C@@]3(F)[C@@H](O)C[C@@]21C
inactive: activation [1] -5% | Potency [2] | Potency [3]

CCC(=O)O[C@]1(C(=O)CCl)[C@@H](C)C[C@H]2[C@@H]3C[C@H](F)C4=CC(=O)C=C[C@]4(C)[C@@]3(F)[C@@H](O)C[C@@]21C
inactive: activation [1] 17.9% | Potency [2] | Potency [3]

CC(C)C1=CC2=CCC3[C@](C)(CCC[C@@]3(C)C(=O)O)C2CC1=O (some centres undefined)
inactive: activation [1] 8.93% | Potency [2] | Potency [3]

C=C(C)[C@H]1CC[C@]2(C(=O)O)CC[C@]3(C)C(CCC4[C@@]5(C)CCC(=O)C(C)(C)C5CC[C@]43C)C12 (some centres undefined)
inactive: activation [1] -11.6% | Potency [2] | Potency [3]

COc1cc(O)cc(/C=C/c2ccc(O[C@@H]3O[C@H](CO)[C@@H](O)[C@H](O)[C@H]3O)cc2)c1
inactive: activation [1] -11.6% | Potency [2] | Potency [3]

NC(=O)C(O[C@@H]1O[C@H](CO[C@@H]2O[C@H](CO)[C@@H](O)[C@H](O)[C@H]2O)[C@@H](O)[C@H](O)[C@H]1O)c1ccccc1 (some centres undefined)
inactive: activation [1] -6.11% | Potency [2] | Potency [3]

C[C@@H](CC[C@@H]1[C@@]2(C)CCCC(C)(C)C2CC[C@@]1(C)O)CC(=O)O (some centres undefined)
inactive: activation [1] -12.2% | Potency [2] | Potency [3]

CC(C)=CCC[C@](C)(O[C@@H]1O[C@H](CO[C@@H]2OC[C@H](O)[C@H](O)[C@H]2O)[C@@H](O)[C@H](O)[C@H]1O)[C@H]1CC[C@]2(C)[C@@H]1[C@H](O)C[C@@H]1[C@@]3(C)CC[C@H](O[C@@H]4O[C@H](CO)[C@@H](O)[C@H](O)[C@H]4O[C@@H]4O[C@H](CO)[C@@H](O)[C@H](O)[C@H]4O)C(C)(C)[C@@H]3CC[C@]12C
inactive: activation [1] 9.67% | Potency [2] | Potency [3]

CC(C)=CCC/C(C)=C/CO[C@@H]1O[C@H](CO)[C@@H](OC(=O)/C=C/c2ccc(O)cc2)[C@H](O[C@@H]2O[C@@H](C)[C@H](O)[C@@H](O)[C@H]2O)[C@H]1O
inactive: activation [1] 19.6% | Potency [2] | Potency [3]

CO[C@@H]1CC(OC2CCC3(C)C(CCC45CCC(C6=CC(=O)OC6)C(C)(CCC43)C5=O)C2)O[C@H](C)[C@@H]1O[C@@H]1O[C@H](CO[C@@H]2O[C@H](CO)[C@@H](O)[C@H](O)[C@H]2O)[C@@H](O)[C@H](O)[C@H]1O (some centres undefined)
inactive: activation [1] 1.53% | Potency [2] | Potency [3]

CC(C)c1cc2c(N3CCN(C4=NCC(C)(C)S4)CC3)ncnc2s1
inactive: activation [1] 3.67% | Potency [2] | Potency [3]

C[C@H](NC(=O)C(C)(C)Oc1ccc(C(F)(F)F)cn1)[C@@H](Cc1ccc(Cl)cc1)c1cccc(C#N)c1
inactive: activation [1] 5.36% | Potency [2] | Potency [3]

Cc1ccccc1NC(=O)Nc1ccc(CC(=O)N(C)[C@@H](CC(C)C)C(=O)NCC[C@H](NC(=O)[C@@H]2CCCN2S(=O)(=O)c2cc(Cl)cc(Cl)c2)C(=O)O)cc1
inactive: activation [1] 1.67% | Potency [2] | Potency [3]

COc1c(C(O)CC(C)C)ccc2c1C(=O)OCc1cc(C)cc(O)c1O2 (centres undefined)
inactive: activation [1] -2.68% | Potency [2] | Potency [3]
